Assay outcomes as filed in PubChem BioAssay.
Shown are actives, neighbours in structure and some others; about 3.8% of the full set was active somewhere.
HSF-1 act – increases HSF-1 driven luciferase reporter signal | NIH3T3-HGL HSF-1 luciferase reporter, MG132, 8 h; 100% = twice DMSO control signal | 300,000 compounds, 1.7% hits | activation, % at 9 µM;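 active means mean replicate activation of at least 50% with a set share of replicates each reaching 50%; inconclusive means only one of those two conditions met; inactive means mean below 50% and too few replicates reaching it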;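 further: 0% = median of the neutral control wells and 100% = twice that signal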
HSF1 inh – HSF1 inhibition. NIH3T3-HGL HSE-luciferase, MG132-induced, luminescence 8 h; hits give low values. activity change, negative = inhibition, % at 7.5 µM (by protocol). 300,000 compounds, 0.77% hits;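 active means more than half of replicate wells show activity change below -50%, luminescence cut by over half; inconclusive means some wells, but at most half, below -50%; inactive means no replicate well below -50%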;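 further: luciferase reports HSF-1 transcriptional activity via heat shock element; 0% = median of DMSO wells and -100% = zero luminescence signal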
esBAF inh – blocks esBAF chromatin remodeling in mouse ES cells. Bmi1-luciferase knock-in reporter, 24 h; 100% = twice the neutral-well signal. reporter increase, % at 12.5 µM. 350,000 compounds, 2% hits. AID 602393; in the data active means activation above about 40%; inconclusive means no clear call, values can overlap the other calls;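 further: 0% = median of the plate's neutral control wells and 100% = double that signal; a rise in the Bmi1 reporter signal indicates esBAF inhibition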
MITF act – MITF TRPM1 promoter activation in melanoma cells; SK-MEL-5 TRPM1-promoter luciferase, 24 h; % of positive control, neutral wells = 0; activation, % at 12.5 µM; 300,000 compounds, 0.75% hits; AID 588334;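 active means mean activation of at least 80% with every replicate also reaching 80%; inconclusive means mean reaches 80% but some replicate falls short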;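 further: 0% = neutral control wells and 100% = parthenolide positive control wells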
Wnt act – activators of Wnt/beta-catenin signaling. Wnt/beta-catenin reporter cell assay, activator, plate reader. activation, % at 9.35 µM. 300,000 compounds, 1.2% hits; in the data active means activation above about 30%, passing the limit was not always enough; inconclusive means no clear call, values can overlap the other calls;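 further: 0% = neutral control wells and 100% = positive control wells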
* hit, by the source's call; ? = inconclusive; . = no result given.

SMILES	HSF-1 act	HSF1 inh	esBAF inh	MITF act	Wnt act
COC(=O)C[C@H]1CC[C@H]2[C@H](COc3ccc(NC(=O)Nc4ccc(C)cc4)cc3C(=O)N2C)O1	.	.	2	.	.
N#CCC(=O)Nc1ccc(C(=O)OCC(=O)c2ccc3c(c2)OCO3)cc1	25	17	47*	69	39*
CCOc1ccc(-c2ccc(SCC(=O)NC3CCCCC3)nn2)cc1	43	27	?	94*	20
COc1ccc(Oc2nnnn2-c2ccccc2)cc1	3	18	25	29	3
C/C(CC(=O)Nc1ccc(C)c(Cl)c1)=N\NC(=O)Cc1cnc(N)s1	61*	27	.	8	1
C[C@@H]1CN([C@@H](C)CO)C(=O)c2cc(NC(=O)Nc3ccccc3)ccc2O[C@@H](C)CCCCO[C@@H]1CN(C)C	.	.	-2	.	.
Cc1ccc(O)c(N=Cc2ccc(C)s2)c1	-1	0	59*	0	.
COc1ccc(C(=O)Nc2ccccc2C(=O)Nc2cc(C)ccn2)cc1	37	14	37	.	17
O=c1c(-c2ccc(O)cc2)coc2cc(O)cc(O)c12	23	21	57*	100*	44*
[O-]/[N+](=C\c1ccncc1)c1ccc(Br)cc1	117*	78	.	78	.
O=C(c1cc(COc2ccc(F)cc2Cl)on1)N1CCSCC1	84*	33	78*	40	20
Cc1ccc(-c2nc3ccccn3c2NCc2ccc3c(c2)OCO3)cc1	34	16	44*	32	?
COc1ccc(/C=C2\SC(=O)N(CCNC(=O)Cn3cnnn3)C2=O)cc1	39	21	.	?	20
COc1ccc(NC(=O)N[C@@H]2CC[C@@H](CC(=O)NC3CCCCC3)O[C@H]2CO)cc1	.	.	3	.	.
C[C@@H]1CN([C@@H](C)CO)C(=O)Cc2cc(NC(=O)c3ccncc3)ccc2O[C@H]1CN(C)C(=O)Nc1ccccc1	.	.	-2	.	.
COc1ccc(C(=O)N2CCn3c2nc2ccccc23)cc1	9	0	?	78	23
Cn1c(C(=O)Nc2ccc3c(c2)OCCO3)cc2sccc21	1	0	-1	34	-1
Cc1noc(C)c1CSc1nc2ccccc2s1	2	2	3	.	-1
O=C(CN1CCN(C(=O)c2ccccc2)CC1)Nc1ncc(Br)cc1Br	-65	?	-2	0	.
COCCNC(=O)C[C@H]1CC[C@@H]2[C@H](COC[C@@H](O)CN2Cc2cccc(-c3ccncc3)c2)O1	.	.	2	.	.
CNC[C@@H]1Oc2c(NC(=O)c3cc(C)nn3C)cccc2C(=O)N([C@H](C)CO)C[C@H]1C	.	.	-3	.	.
CC(=O)NC(NC(=S)Nc1ccc(N=Nc2ccccc2)cc1)C(Cl)(Cl)Cl (stereo unspecified)	28	5	11	.	47*
CNC(=O)C[C@H]1CC[C@@H]2[C@H](COc3ccc(NS(=O)(=O)c4cccc(F)c4)cc3C(=O)N2C)O1	.	.	4	.	.
C[C@H](CO)N1C[C@H](C)[C@@H](CN(C)S(C)(=O)=O)Oc2ccc(NC(=O)Cc3ccccc3)cc2C1=O	.	.	-1	.	.
COc1cccc(CNC(=O)[C@@H]2[C@@H](CO)[C@@H]3Cn4c(ccc(C5=CCCCC5)c4=O)[C@H]2N3)c1	.	.	3	.	.
SMILES	HSF-1 act	HSF1 inh	esBAF inh	MITF act	Wnt act
COc1ccc(/C=C/C(=O)c2ccc(O)cc2)cc1COc1ccc(F)cc1	83*	59	2	3	0
Cc1cccc(NC(=O)c2ccccc2O)c1C	124*	68	.	25	23
Cc1noc(C)c1NC(=O)Nc1ccc2c(c1)C(=O)N([C@@H](C)CO)C[C@@H](C)[C@@H](CN(C)Cc1ccc(C(F)(F)F)cc1)O2	.	.	-1	.	.
O=C(OCc1ccccc1)c1ccc2c(c1)-c1ccccc1C2=O	18	2	.	113*	41*
CC(C)c1ccc(-n2nc3ccc(N)cc3n2)cc1	0	-4	-45	-17	38*
Cc1cc(NC(=O)CSc2nnc(-c3ccc(Br)o3)n2Cc2ccccc2)no1	0	-4	.	-3	.
O=[N+]([O-])c1ccccc1N/N=C/c1c[nH]c2ccccc12	150*	98	43*	15	.
CCOC(=O)c1ccc(N=Cc2c(O)c3ccccc3oc2=O)cc1	-15	-17	6	0	0
Cc1ccc(N=Nc2c(C)[nH]n(C(N)=S)c2=O)cc1C	23	11	.	4	13
CCN(CC)C(=S)SCC(=O)Nc1nc(=O)c2ccccc2s1	-75	-70*	.	10	19
COc1ccccc1-c1cnc2c(Nc3cccc(OC(F)(F)C(F)F)c3)nccn12	.	.	14	.	-1
O=C(OCC(=O)N1CCCc2ccccc21)c1ccccc1[N+](=O)[O-]	38	30	111*	84*	-2
CN1C[C@H](O)COC[C@@H]2O[C@H](CC(=O)NC3CCC3)CC[C@H]21	.	.	-2	.	.
Cc1cc(C(=O)CSc2ccccc2)cc(C)c1O	27	30	68*	39	12
c1cn2c(Nc3ccc4c(c3)OCCO4)c(-c3ccc(N4CCOCC4)cc3)nc2cn1	-16	3	.	30	49*
COc1cc2sc3ccc(-c4ccc(N(C)C)nc4)cc3c(=O)c2cc1OC	15	24	.	.	44*
N#Cc1ccsc1NC(=O)CN1C(=O)NC2(CCCC2)C1=O	8	-6	45*	-1	8
COc1cc(OC)cc(C(=O)NC(C(=O)Nc2ccc3c(c2)OCCO3)C(C)C)c1 (stereo unspecified)	.	.	-13	14	0
O=C(Oc1oc(-c2ccco2)nc1C=Nc1ccccc1)c1ccco1	-2	6	22	-19	4
C[C@@H]1CN([C@@H](C)CO)C(=O)c2cc(NC(=O)CCC(F)(F)F)ccc2O[C@@H](C)CCCCO[C@H]1CN(C)C(=O)Nc1cccc2ccccc12	.	.	-4	.	.
C(=N\Nc1ccccn1)/c1ccc2c(c1)OCCO2	61*	27	-27	77	9
Cn1nc(C(F)(F)F)c(C(=O)Nc2ccc(C(F)(F)F)cc2)c1Cl	16	9	-2	.	.
CC(=O)c1cccc(NC(=O)NNC(=O)c2ccc3ccccc3c2)c1	-2	5	.	5	-3
CSc1nc2ccc3nc(NC(=O)c4ccccc4)sc3c2s1	15	8	50*	42	28
CCN(CC)C(=O)CN1C(=O)/C(=C/c2ccccc2)SC1=S	-68	-57*	8	4	2
Cc1ccc(O)c(NC(=O)c2cc(C)no2)c1	100*	60	2	-5	-6
CO[C@H]1CN(C)C(=O)c2cc(NC(=O)Nc3ccccc3F)ccc2OC[C@@H](C)NC[C@@H]1C	.	.	-1	.	.
C[C@@H]1CN([C@@H](C)CO)C(=O)c2cc(NC(=O)c3ccncc3)ccc2O[C@H]1CN(C)Cc1ccc(C(F)(F)F)cc1	.	.	-3	.	.
CN1CCN(C(=O)C[C@@H]2C=C[C@@H](NS(=O)(=O)c3cccc(F)c3)[C@H](CO)O2)CC1	.	.	-3	.	.
